Data: PubChem BioAssay AID2796 (The Scripps Research Institute Molecular Screening Center, 2010)
The whole screen tested about 320,000 compounds, of which about 8,000 (2.5%) were called active. Rule as the data show it: active = activation above about 47%; inactive = the rest. Only a selection was taken, and actives are over-represented in it overall.

Target: Aryl hydrocarbon receptor (Homo sapiens) (UniProt P35869)
Assay: AHR activators, primary screen, cell-based, luminescence, luciferase reporter, human (AID 2796);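 also: 0% = vehicle wells and 100% = reference agonist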
Settings: AHR-responsive luciferase reporter cells, at 5 µM, active compounds read high

Chain of Aryl hydrocarbon receptor (Homo sapiens) (P35869 whole entry, looked up): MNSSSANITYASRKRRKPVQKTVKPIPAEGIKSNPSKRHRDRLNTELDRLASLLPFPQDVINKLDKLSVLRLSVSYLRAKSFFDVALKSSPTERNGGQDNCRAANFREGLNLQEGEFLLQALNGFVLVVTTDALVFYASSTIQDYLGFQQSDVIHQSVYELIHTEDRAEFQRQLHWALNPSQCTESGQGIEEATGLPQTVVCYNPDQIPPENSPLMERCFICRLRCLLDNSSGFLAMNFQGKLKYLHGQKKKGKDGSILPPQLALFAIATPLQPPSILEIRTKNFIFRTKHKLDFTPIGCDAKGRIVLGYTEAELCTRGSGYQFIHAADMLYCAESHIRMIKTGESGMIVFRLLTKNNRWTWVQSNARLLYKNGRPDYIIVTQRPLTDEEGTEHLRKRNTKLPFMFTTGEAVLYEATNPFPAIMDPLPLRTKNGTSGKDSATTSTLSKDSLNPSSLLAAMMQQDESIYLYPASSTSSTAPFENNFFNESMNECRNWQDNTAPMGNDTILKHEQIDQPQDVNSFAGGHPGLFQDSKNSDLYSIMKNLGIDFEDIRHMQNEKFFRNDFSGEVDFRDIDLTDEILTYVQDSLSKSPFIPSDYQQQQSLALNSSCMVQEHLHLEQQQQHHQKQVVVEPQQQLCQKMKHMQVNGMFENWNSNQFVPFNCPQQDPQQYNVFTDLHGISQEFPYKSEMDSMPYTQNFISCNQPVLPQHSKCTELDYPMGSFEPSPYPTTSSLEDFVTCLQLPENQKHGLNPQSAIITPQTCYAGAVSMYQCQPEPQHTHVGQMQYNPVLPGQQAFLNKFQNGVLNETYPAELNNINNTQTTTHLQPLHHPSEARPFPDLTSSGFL

activation, active:
Cc1cc(C)c(/C=C2\C(=O)Nc3ccccc32)[nH]1 47%, Cc1ccc(C)c(N2CCN(C(=O)Cn3ncn4cccc4c3=O)CC2)c1 49.4%, O=C1N(c2ccc(Cl)cc2)C(c2ccc(Cl)cc2)N2CCCN12 (configuration not stated) 54.2%, Oc1ccc(-c2[nH]ncc2-c2nc3ccccc3s2)c(O)c1 48.9%, O=C(Cc1c(F)cccc1Cl)Nc1ncc([N+](=O)[O-])s1 48.5%, CCCc1cc(=S)n2c([nH]c3ccccc32)c1C#N 63.8%, CCc1ccc2oc(-c3ccc(N)cc3)nc2c1 78.3%, O=C(Nc1ccc2sc3ccccc3c(=O)c2c1)c1ccccc1Cl 49.1%, O=C1/C(=C/c2ccc3c(c2)OCO3)CCC/C1=C\c1ccc2c(c1)OCO2 72.7%, NC(=S)N/N=C/c1coc2cc(Cl)ccc2c1=O 60.2%, O=C(Nc1cccc(S(=O)(=O)N2CCCCC2)c1)c1ccc2c(c1)OCO2 56%, COc1ccc2c(c1)c(C(=O)N/N=C/c1cccs1)c(C)n2C 72.6%, O=[N+]([O-])c1ccc2oc(-c3cccc(O)c3)nc2c1 78%, Cc1cc(C)nc(Nc2n[nH]c(-c3ccccc3N)n2)n1 67%, CCOc1cccc(C(=O)Nc2cnn(Cc3ccccc3)c2)c1 47.8%, C=CCn1cc(Cl)cc(C(=O)Nc2ccccc2)c1=O 50.9%, Clc1ccc(Nc2nc(-c3cccs3)cs2)nc1 96.2%, O=C(Cc1nc2ccccc2[nH]c1=O)c1ccc(Cl)cc1 57.9%, Cc1nc(COc2cc3oc(=O)cc(C)c3cc2Cl)cs1 48.1%

activation, inactive:
COc1cc(Cl)ccc1OCc1cc(C(=O)N2CC[C@@H]3CCCC[C@H]3C2)no1 6.28%, CC(Sc1nnc(C2CC2)n1C1CC1)C(=O)Nc1ccc(C(N)=O)cc1 (configuration not stated) -0.58%, CC1CCCCC12NC(=O)N(CC(=O)N1CCN(c3ccccc3)CC1)C2=O (configuration not stated) 0.1%, COc1ccc(Nc2nc(=O)[nH]nc2C)cc1 -3.65%, C[N+](C)(CCCCCC[N+](C)(C)CCCN1C(=O)c2cccc3cccc(c23)C1=O)CCCN1C(=O)c2cccc3cccc(c23)C1=O 4.39%, Cc1ncoc1C(=O)NCCC(c1ccccc1)c1ccccc1 2.07%, O=C(CN1C(=O)NC2(CCCCCCC2)C1=O)NCc1ccc(F)cc1 2.09%, COc1ccc(S(=O)(=O)NC(C)c2ccccc2)cc1C(=O)N1CCCCC1 (configuration not stated) 2.64%, O=C(NC(=S)Nc1ccc(Br)cc1F)C1CCCCC1 -1.21%, Cc1cc(Nc2ccc(N3CCOCC3)cc2)c2cccc(C)c2n1 8.99%, O=C(O)c1ccccc1-c1ccccc1C(=O)Nc1ccccc1Br 0.17%, CCOC(=O)C1CCN(Cc2nnc(-c3cccc(Br)c3)o2)CC1 1.14%, COc1ccccc1-c1nnc(SCC(=O)N2CC(C)CC(C)C2)o1 (configuration not stated) 29%, Cc1ccc(-n2c(SCC(=O)NCCC3=CCCCC3)nc3n[nH]c(C)c3c2=N)cc1Cl 24.8%, COC(=O)C1=C(C)N(c2ccc(C)cc2)/C(=C/c2ccc(O)cc2)C1=O 2.06%, FC(F)(F)c1cc(C(F)(F)F)c2ccc(N3CCN(c4ccccc4)CC3)nc2n1 3.17%, Cc1nc2ccccc2n1CC(=O)N/N=C/c1cccnc1 2.29%, CCOC(=O)N1CCN(Cc2nc3ccc([N+](=O)[O-])cc3c(=O)n2-c2cccc(OC)c2)CC1 32.6%, CCOc1ccccc1NC(=O)CCS(=O)(=O)c1cccc2nsnc12 11.7%, Cn1c(S(=O)(=O)O)nc2ccccc21 3.28%, O=c1[nH]c(/C=C/c2cccc(Br)c2)nc2ccccc12 22.6%, O=C(NNC(=O)c1cc2c(s1)CCCC2)c1ccccc1 4.72%, CCCn1nnc2sc3c(c2c1=O)CCC(C)C3 (configuration not stated) -0.09%, O=C(CN1CCN(c2nc(-c3ccccc3)cs2)CC1)NCc1ccc2c(c1)OCO2 0.54%, Cc1nn(-c2ccccc2)nc1C(=O)OCC(=O)N1CCCCC1C (configuration not stated) 4.35%, Cc1noc(C)c1C(=O)Nc1ccccn1 4.67%, CC(=O)Nc1ccc(NC(=O)CSc2nnc(COc3ccccc3C)n2CC2CCCO2)cc1 (configuration not stated) 1.11%, COc1ccccc1CCNC(=O)CN1C(=O)NC2(CCCC2)C1=O -2.06%, O=C(CN(C(=O)CNC(=O)c1cccs1)c1cccc(F)c1)NC1CCCCC1 1.69%, COc1ccc(C(=O)NC(=S)Nc2ccccc2N2CCN(S(C)(=O)=O)CC2)cc1OC 0.97%, COc1ccc(C(C(O)C(=O)c2c[nH]c3ccccc23)N2CCN(c3ccccc3)CC2)cc1 (configuration not stated) 12.8%, O=C1CCCCC1Sc1ccc(Cl)cc1[N+](=O)[O-] (configuration not stated) 14.3%, Cc1ccccc1CN1CCC(C(=O)Nc2ccc(Oc3cccnc3)cc2)CC1 1.47%, COc1ccc2c(c1OC)C(=O)OC2Nc1nc(-c2ccccc2)cs1 (configuration not stated) -5.46%, O=C(COc1ccc([N+](=O)[O-])cc1)Nc1cccc(C(=O)Nc2ccccc2C(=O)O)c1 -3.04%, O=C(NC(C(=O)NCCN1CCOCC1)C12CC3CC(CC(C3)C1)C2)C1CCCCC1 (configuration not stated) 2.26%, COc1ccc(NC(=O)CNc2cc(S(=O)(=O)N3CCOCC3)ccc2N2CCOCC2)c(OC)c1 -1.67%, CC(C)N(Cc1nnc(-c2ccccc2Br)o1)C(=O)c1cc(Cl)nc2ccccc12 18.6%, CC(C)N1CCc2c(sc(NC(=O)Cc3ccccc3)c2C#N)C1 43.6%, Cc1nn(-c2cc(Cl)ccc2N)c(=O)c2ccccc12 0.58%, O=C(/C=C/Sc1ncn[nH]1)c1ccc(Cl)cc1 0.35%, COc1ccccc1NC(=O)[C@H](COCc1ccccc1)NC(=O)OC(C)(C)C 13.7%, CCCNC(=O)CSc1nc(Cc2ccccc2)nc2ccccc12 -0.23%, O=S(=O)(NC1CC1)c1ccc2c3c(cccc13)CC2 1.23%, CSCCC(Nc1ccc(S(=O)(=O)N2CCOCC2)cc1[N+](=O)[O-])C(=O)OCC(=O)N(C(C)C)C(C)C (configuration not stated) -0.88%, N#CCSc1nc2ccc(N3CCOCC3)cc2c(=O)n1CCc1ccccc1 1.4%, O=C(CNC(=O)c1ccc(F)cc1)c1ccccc1 3.71%, CC1CCc2c(nc3ncnn3c2Nc2ccc(OC(F)(F)F)cc2)C1 (configuration not stated) 12.3%, C[C@H](CO)N1C[C@H](C)[C@@H](CN(C)S(=O)(=O)c2ccc(F)cc2)Oc2c(NC(=O)Nc3ccccc3)cccc2C1=O 0.64%, CCOC(=O)C1=NNC2(c3ccc(Cl)cc3)C(=O)N(c3cc(C)cc(C)c3)C(=O)C12 (configuration not stated) 5.66%, CCc1ccccc1NC(=S)N(CCN1CCCCCC1)Cc1ccco1 0.79%, CC(C)CC1NC(=O)c2cc(Cl)ccc2-n2c1nc1ccccc1c2=O (configuration not stated) 20.2%, COc1ccc(CCN(C(=O)COc2ccccc2)c2nc(-c3ccccc3)cs2)cc1OC 23.4%, CCCNC(=O)COc1coc(CN2CCN(Cc3ccccc3)CC2)cc1=O 1.71%, COc1ccccc1NC(=O)C(C)OC(=O)c1ccc(-n2cnnn2)cc1 (configuration not stated) -0.41%, O=C1c2ccccc2C(=O)N1c1cccc2ccccc12 0.6%, Cc1sc2ncnc(N3CCC(C(=O)Nc4nc5ccc(Cl)cc5s4)CC3)c2c1C 12.5%, CN(CC(=O)NCCc1ccc(S(N)(=O)=O)cc1)CC(=O)Nc1ccc(F)c(F)c1F 1.42%, CN1C(=O)/C(=C\c2ccc(-c3ccccc3)o2)SC1=S 6.56%, O=C(COC(=O)c1ccc([N+](=O)[O-])cc1Cl)NC(=O)c1ccccc1 0.29%, Cc1cc(S(=O)(=O)Nc2ccc(C(=O)NCC(c3ccco3)N3CCCC3)cc2)ccc1F (configuration not stated) 2.37%, CC(=O)NC(=S)Nc1ccc(NC(=O)c2cccnc2)cc1 0.34%, COc1ccc(CNC(=O)CN(c2ccc(OC)c(Cl)c2)S(=O)(=O)c2ccc(C)cc2)cc1 4.87%, COc1ccc(N2C(=O)c3ccccc3NC2c2ccc(OC)c(CN3CCOCC3)c2)cc1 (configuration not stated) 4.09%, COC(=O)C(C)C1Sc2ccccc2NC1=O (configuration not stated) -0.86%, CCCNC(=O)c1cnc(-c2ccccc2)nc1-c1ccccc1 3.22%, CCOc1ncccc1C(=O)NNC(=O)c1cccc(S(=O)(=O)Nc2ccccc2OC)c1 -1.36%, COC(=O)c1c(C)oc2ccc(N(C(=O)Oc3ccccc3)S(=O)(=O)c3ccccc3)cc12 -0.17%, Cc1ccc(N2C(=O)C(NC(=O)c3c(F)cccc3F)(C(F)(F)F)C3=C2CC(C)(C)CC3=O)cc1 (configuration not stated) 2.49%, O=C(NCCCn1ccnc1)c1ccccc1F 12.6%, CCn1c(=O)cc(SCC(=O)NCc2ccc3c(c2)OCO3)c2ccccc21 6.43%, OC(c1ccc(Cl)cc1)C(CN1CCOCC1)c1ccccc1 (configuration not stated) 2.39%, C[C@H](NC(=O)C1CCN(S(=O)(=O)c2ccccc2)CC1)C(=O)NCc1ccccc1 1.44%, COC(=O)c1ccc(NC(=O)Nc2ccc(C)cc2)cc1 1.57%, CNC(=S)NNC(=O)c1oc2nc(-c3ccccc3)cc(-c3ccco3)c2c1N 15.9%, COc1cccc(/C=C/c2ccc3ccccc3n2)c1OC(C)=O 8.53%, O=C(c1cc2ccccc2s1)N1CCN(c2ccccn2)CC1 27.8%, CCOC(=O)N1CCN(S(=O)(=O)N2CCCC(C(=O)NCCCN3CCC(C)CC3)C2)CC1 (configuration not stated) 0.65%
